# MmCpn inh – blocks the Methanococcus maripaludis chaperonin Mm-Cpn. purified Mm-Cpn ATPase, ADP Transcreener TR-FRET. Potency, µM (series often up to 76.9 µM), inactives show at the highest dose activity, negative = inhibition, most hits filed as inhibitors. 0.031% of 330,000 active. AID 504842; also: potency is read from the fitted curve at half-maximal effect; % is scaled to controls: 0 for no effect and ±100 for the full control effect; nearly all actives have a fitted effect of over 80% in size
#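 ATPase read-out: TR-FRET ADP immunoassay (anti-ADP Eu cryptate vs ADP-d2), ex 320 nm, em 590/665 nm; signal drops as ADP forms. Enzyme 25 nM, ATP 10 uM, 30 min at 37°C after 10 min compound preincubation.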
# CCT chaperon mod – cytosolic chaperonin activity modulation; purified chaperonin ATPase assay, HTRF ADP detection, 30 min; activity change, % (test concentration not listed), hits read low; 0.3% of 360,000 active; AID 651819; in the data active = activity change below about -30%; also: % is scaled to controls: 0 for no effect and ±100 for the full control effect
#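 Enzyme 40 or 20 nM (batch-dependent) in Tris pH 7.4/KCl/MgCl2/DTT; cpd 76 uM single point; ATP 10 uM; 30 min 37 °C; Transcreener ADP HTRF detection, 30 min RT; ratio 665/615.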
# PINK1 modulator – changes PINK1 expression. Potency, µM (highest dose often 76.6 µM), for inactives: top-dose activation (PINK1 increase), hits mostly activators. 0.2% of 410,000 active. PINK1 immunofluorescence, high-content cytometry, 24 h; active = well fitted activation curve with a large enough effect; inconclusive = small, poorly fitted or top-dose-only effect; cell line not stated here; also: potency is read from the fitted curve at half-maximal effect; % of control where 0% means no effect; nearly all actives have a fitted effect of over 65% in size
#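 Cells are seeded, rested 12 hours, then given compound at five concentrations or DMSO for 24 hours. After fixation, blocking and antibody staining, PINK1 amount and mitochondrial localization are scored; CCCP serves as control.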
# 12-LOX inh – blocks human arachidonate 12S-lipoxygenase. AID 1671190. P18054. 1.1% of 580,000 active. Potency, µM (highest dose often 108 µM), inactives show at the top dose activity change, negative = inhibition, most hits filed as inhibitors. purified 12hLO, xylenol orange hydroperoxide absorbance; also: potency is read from the fitted curve at half-maximal effect; % is scaled to controls: 0 for no effect and ±100 for the full control effect
#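 Hydroperoxide product was detected by ferrous iron/xylenol orange as the 573 to 405 nm absorbance ratio. Arachidonic acid at 40 uM (final) was turned over for 30 min at room temperature by 150 nM human 12hLO, pH 7.0 Hepes buffer, after 15 min compound preincubation.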
# ASM inhibitor – inhibitors of human secretory acid sphingomyelinase; P17405; placental ASM, HMU-PC fluorogenic substrate, 60 min; Potency, µM (highest dose often 57.5 µM), inactives show at the highest dose activity change, negative = inhibition, actives largely listed as inhibitors; 0.006% of 340,000 active; also: potency is read from the fitted curve at half-maximal effect
#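 Human placenta-derived ASM enzyme was preincubated with compound for 10 minutes at room temperature, then given fluorogenic substrate HMU-PC0 (9 uM final) for 60 minutes at 37 °C; a pH 10 stop preceded fluorescence reading at Ex 386/Em 447 nm.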
# p53 reactivation – restores transcriptional activity of mutant p53. H1299 p53-A138V BP100-luciferase reporter, luminescence, 24 h. Potency, µM (doses to about 92.2 µM), for the others: top-dose activity change, positive = activation, hits mostly activators. 0.063% of 320,000 active; also: potency is read from the fitted curve at half-maximal effect; % of control where 0% means no effect; nearly all actives have a fitted effect of over 45% in size
#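 p53-null H1299 cells stably carrying temperature-sensitive p53-A138V and a BP100-luciferase reporter were pinned with compounds (4-point, 1:5 series) and held 24 hrs at 37 deg C. Luminescence was read 10 min after detection reagent.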
# Starred values were filed as active, the others as inactive; ? = inconclusive; / = no result given; ! = not confirmed by another sample; [ ] = dose if it differs, or a comment. In the library only some 1.4% were active in any assay of this set; here they are far more common. Unless noted, calls follow the shape of the dose curve; as a rule, active = well fitted curve in the direction sought with a large enough effect; inconclusive = small, poorly fitted or top-dose-only effect, or another doubt; inactive = no such curve, though single readings can be large; an effect the other way counts as inactive or inconclusive.
SMILES,MmCpn inh,CCT chaperon mod,PINK1 modulator,12-LOX inh,ASM inhibitor,p53 reactivation
FC(F)(F)c1ccc(CNCCc2ccc3c(c2)OCO3)cc1,-1%,1,17%,1.8µM*,3%,0%
COP(=S)(OC)Oc1ccc(S(=O)(=O)N(C)C)cc1,/,/,/,11µM*!,/,/
CC[C@H]1CN2CC[C@H]1C[C@@H]2CNCc1cc2ccccc2o1,/,/,/,52%[176 µM],/,/
O=c1[nH]c(=S)n(CCC2=CCCCC2)c(O)c1C=NC1CCN(Cc2ccccc2)CC1,1%,-1,-3%,14%,-4%,2%
COc1ccc(-n2c(/C=C/c3ccc4c(c3)OCO4)nc3ccccc3c2=O)cc1,0%,-40*,0%,?,70%,-8%
CNCC/C=C\c1cccnc1,/,/,/,25µM*,/,/
Cc1ccc(N2C(=O)NC(=O)/C(=C\c3cc(C)n(-c4sc5c(c4C#N)CCCC5)c3C)C2=O)cc1,-4%,-1,1%,35µM*,?,-6%
COc1ccc(CO)cc1,/,/,/,18%[176 µM],/,/
O=C(N1CCCCCC1)N1CC1,/,1,0%,-2%,1%,/
COc1cccc(-n2c(/C=C/c3ccc(O)c(O)c3)nc3ccccc3c2=O)c1,0%,-2,2%,32µM*,-3%,-5%
CCC(C)C(=O)c1c(O)c(C)c2oc3c(C)c(O)c(C(=O)C(C)CC)c(O)c3c2c1O (stereo not drawn),/,/,16µM*,/,/,/
O=C1CC(=O)N(Cc2ccccc2)C(=O)N1,/,0,0%,?,1%,/
C[CH2][Hg][S]c1ccccc1C(=O)O,/,-1,-1%,5.6µM*,-1%,/
N#CC(C#N)=NNc1ccc(-n2ccc(C(F)(F)F)n2)cc1,-1%,0,?,28µM*,-12%,7%
COc1ccc(Cn2c(O)c(/C=N/NC(=O)c3ccccc3)c(=O)[nH]c2=O)cc1,3%,-2,-1%,-25%,15%,23%
CCC1CCCCN1C(=O)CCl (stereo not drawn),/,/,/,-47%,/,/
CCCCc1ccc2[nH]c(C)c(CCN)c2c1,/,/,/,3.2µM*,/,/
CSc1cccc(NC(=O)NC[C@H]2C[C@@H]3CCN2C[C@@H]3CN2CCN(c3ccccc3)CC2)c1,/,/,/,74%,/,/
COc1ccc(CNCCc2c[nH]c3ccccc23)cc1,/,/,/,0.63µM*,/,/

# Screens (PubChem BioAssay)
